High-throughput results (PubChem BioAssay)
HEK293 tox: cytotoxic compounds in HEK 293 cells; Potency, µM (highest dose often 115 µM), usual class: inhibitors; HEK 293 viability, ATP luminescence (CellTiter-Glo), 48-72 h; AID 1345083; actives 6.6% (n = 94,000); note: nearly all actives have a fitted effect of over 60% in size
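Cytotoxicity was scored by loss of ATP-coupled luminescence (CellTiter-Glo) in HEK 293 cells. Compound treatment ran 48 or 72 hr at 37 degree Celsius, 5% CO2, 95% humidity.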
GPT2 inh: GPT2 alanine aminotransferase inhibition. Q8TD30. Recombinant GPT2, coupled pyruvate oxidase/HRP Amplex Red fluorescence. Potency, µM (highest dose often 57.7 µM), hits mostly inhibitors. actives 0.25% (n = 100,000). AID 1671188; note: nearly all actives have a fitted effect of over 60% in size
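Fluorescence of coupled pyruvate oxidase/HRP/Amplex Red system (50uM Amplex, 30 min, dark) reports pyruvate formed by GPT2. Enzyme reaction: 10ng/uL GPT2, 2mM L-alanine, 250uM a-KG, 30 min room temperature, pH 7.5; 50uM AOA control.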
hNpr1 antagonist: blocks ANP-stimulated signaling of human Npr1 receptor; P16066; HEK293 hNpr1 GloSensor cGMP, ANP-stimulated luminescence; Potency, µM (titrated, usually from 46.3 µM), most hits filed as inhibitors; actives 1.6% (n = 76,000); AID 1347048; calls by dose curve; note: nearly all actives have a fitted effect of over 60% in size
Target sequence (P16066 whole entry, looked up): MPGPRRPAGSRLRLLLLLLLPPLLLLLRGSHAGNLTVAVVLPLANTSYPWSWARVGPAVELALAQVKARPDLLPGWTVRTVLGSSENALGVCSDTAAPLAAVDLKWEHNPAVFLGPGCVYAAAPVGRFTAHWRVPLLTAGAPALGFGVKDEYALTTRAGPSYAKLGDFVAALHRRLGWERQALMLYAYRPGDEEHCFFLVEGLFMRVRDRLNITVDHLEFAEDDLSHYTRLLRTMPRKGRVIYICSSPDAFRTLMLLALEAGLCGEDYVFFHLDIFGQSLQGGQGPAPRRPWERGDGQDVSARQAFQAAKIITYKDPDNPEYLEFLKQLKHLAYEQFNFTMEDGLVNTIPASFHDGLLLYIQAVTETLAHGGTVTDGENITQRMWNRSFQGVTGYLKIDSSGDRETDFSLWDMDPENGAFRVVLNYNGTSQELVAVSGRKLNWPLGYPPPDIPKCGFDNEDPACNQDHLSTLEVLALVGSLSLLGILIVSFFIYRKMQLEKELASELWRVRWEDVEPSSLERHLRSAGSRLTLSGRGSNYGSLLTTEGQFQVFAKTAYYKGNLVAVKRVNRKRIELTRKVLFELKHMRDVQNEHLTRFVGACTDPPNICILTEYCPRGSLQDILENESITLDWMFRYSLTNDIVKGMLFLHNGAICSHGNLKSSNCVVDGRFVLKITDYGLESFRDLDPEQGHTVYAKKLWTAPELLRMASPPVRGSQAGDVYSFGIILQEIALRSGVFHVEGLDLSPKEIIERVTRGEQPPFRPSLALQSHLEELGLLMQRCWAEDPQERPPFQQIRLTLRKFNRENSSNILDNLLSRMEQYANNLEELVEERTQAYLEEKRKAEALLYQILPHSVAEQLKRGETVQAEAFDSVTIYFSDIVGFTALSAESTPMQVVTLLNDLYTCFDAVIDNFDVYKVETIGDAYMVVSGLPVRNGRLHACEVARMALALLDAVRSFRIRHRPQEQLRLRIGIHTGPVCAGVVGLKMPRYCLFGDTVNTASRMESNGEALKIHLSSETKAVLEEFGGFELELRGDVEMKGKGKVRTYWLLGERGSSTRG
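Compound pre-incubated 30 min at room temperature on GloSensor-loaded HEK293 cells stably carrying hNpr1 and the pGS-40F cGMP biosensor. Stimulation uses hNppA at 0.1 nM final; luminescence is taken at baseline and 20 min post-agonist.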
3T3 cytotox: cytotoxic compounds in NIH 3T3 cells; NIH 3T3 viability, CellTiter-Glo ATP luminescence, 48-72 h; Potency, µM (titrated, usually from 96.7 µM), usual class: inhibitors; actives 4.3% (n = 94,000); AID 1345082; note: nearly all actives have a fitted effect of over 55% in size
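Cells were seeded at 400 per well, treated with pin-transferred compound, and kept 48 or 72 hr at 37 °C before CellTiter-Glo addition and luminescence imaging of cellular ATP.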
Luciferase inh: inhibitors of firefly (Photinus pyralis) luciferase; actives 2.5% (n = 76,000); AID 1347043; Potency, µM (series often up to 115 µM), hits mostly inhibitors; purified P. pyralis luciferase, luminescence, biochemical; P08659; note: nearly all actives have a fitted effect of over 65% in size
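Luminescence read by CCD imager after adding enzyme (10nM final) to wells holding compound, titrated in qHTS. Substrates 10uM each D-luciferin and ATP; buffer 50mM Tris acetate pH 7.5, 10mM Mg acetate, Tween-20, BSA.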
A number is an active result. Hits are enriched below; roughly 10% of the tested compounds scored in any of these assays. Unless noted, calls come from the whole dose curve; as a rule, active = well fitted curve in the direction sought with a large enough effect; inconclusive = small, poorly fitted or top-dose-only effect, or another doubt; inactive = no such curve, though single readings can be large; an effect the other way counts as inactive or inconclusive.

How did COc1ccc(NC(=O)CN2C(=O)NC(c3ccc(Cl)cc3)C3=C2COC3=O)cc1Cl (stereo not drawn) do in these assays?
HEK293 tox: inconclusive; GPT2 inh: inactive; hNpr1 antagonist: inactive; 3T3 cytotox: 25µM; Luciferase inh: inconclusive

How did COc1ccc(C(=O)N2CCOCC3(CN(Cc4cccc(C#N)c4)C3)C2)cc1OC do in these assays?
HEK293 tox: inconclusive; GPT2 inh: inactive; hNpr1 antagonist: inactive; 3T3 cytotox: 79.4µM; Luciferase inh: inactive

What do the screens show for `O=C(NCc1cccc(C(F)(F)F)c1)C1CCN(c2ccnc3ccnn23)CC1`?
HEK293 tox: 35.5µM; GPT2 inh: inactive; 3T3 cytotox: inconclusive

Results for O=C(c1cc(-c2cccc(C(F)(F)F)c2)c2cccn2n1)N1CCCC1 ?
HEK293 tox: 45µM; GPT2 inh: inactive; 3T3 cytotox: inconclusive

Results for CC1=C[C@@H](CO)[C@H](C(C)C)C[C@H]1Cc1nnc(-c2ccc(N(C)C)cc2)o1 ?
HEK293 tox: inconclusive; GPT2 inh: inactive; hNpr1 antagonist: inactive; 3T3 cytotox: 89µM; Luciferase inh: inconclusive

How did C1=C(c2cc(-c3cccc(N4CCOCC4)c3)cn3cncc23)CCOC1 do in these assays?
HEK293 tox: inconclusive; GPT2 inh: inconclusive; hNpr1 antagonist: inactive; 3T3 cytotox: inconclusive; Luciferase inh: inactive

How did O=C(O)c1ccc(-c2cccc(C(F)(F)F)c2)cc1 do in these assays?
HEK293 tox: inactive; GPT2 inh: inactive; 3T3 cytotox: inactive

How did CC1(c2cccnc2)N(Cc2ccccc2)C(=O)OC12CCN(C(=O)C1CCOCC1)CC2 (stereo not drawn) do in these assays?
HEK293 tox: inactive; GPT2 inh: inactive; hNpr1 antagonist: inactive; 3T3 cytotox: inconclusive; Luciferase inh: inactive

How did O=C(NCc1ccco1)c1ccc(-c2ccc(N3CCCCCC3)nc2)cc1 do in these assays?
HEK293 tox: 39.8µM; GPT2 inh: inactive; hNpr1 antagonist: inactive; 3T3 cytotox: inconclusive; Luciferase inh: inconclusive

How did O=C(NCc1ccccc1Cl)C1CCCCN1Cc1ccc(-c2ccsc2)cc1 (stereo not drawn) do in these assays?
HEK293 tox: 35.5µM; GPT2 inh: inactive; 3T3 cytotox: 28.2µM

How did CNC(=O)[C@H]1C[C@]2(CCCCN(CCO)C2=O)N(C(=O)CC(C)(C)C)[C@H]1c1ccccc1 do in these assays?
HEK293 tox: inactive; 3T3 cytotox: inconclusive

How did O=C(Cc1ccccn1)N1CCc2nc(C3CC3)nc(-c3ccc(Cl)cc3)c2C1 do in these assays?
HEK293 tox: inconclusive; GPT2 inh: inactive; 3T3 cytotox: inconclusive

Results for O=C(Nc1cc(-c2ccncc2)nn1-c1ccccc1)c1ccc(F)cc1 ?
HEK293 tox: inconclusive; GPT2 inh: inactive; 3T3 cytotox: inconclusive

What do the screens show for `COc1ccc(F)cc1-c1cccc(C(=O)NCCNC(=O)Cc2cccc(Cl)c2)c1`?
HEK293 tox: inconclusive; GPT2 inh: inactive; 3T3 cytotox: 40µM

What do the screens show for `Cn1cccc1CN1CCC2(CC1)COc1ccccc1NC2=O`?
HEK293 tox: inconclusive; GPT2 inh: inactive; hNpr1 antagonist: inactive; 3T3 cytotox: inconclusive; Luciferase inh: inactive

What do the screens show for `COc1ccc(Nc2ccnc(N3CCC(NC(=O)c4ccccc4)CC3)n2)cc1`?
HEK293 tox: 35.5µM; GPT2 inh: inactive; 3T3 cytotox: inconclusive

How did CS(=O)(=O)NCC1CCC(Nc2nc3c(s2)CCSc2ccccc2-3)CC1 (stereo not drawn) do in these assays?
GPT2 inh: inactive

Results for O=C(c1cccnc1N1CC2CC(C1)[C@H]1CCCC(=O)N1C2)N1CC=C(c2ccccc2)CC1 (stereo partly drawn) ?
HEK293 tox: inactive; GPT2 inh: inactive; hNpr1 antagonist: inactive; 3T3 cytotox: inactive; Luciferase inh: inactive

How did COc1ccccc1CN1CCc2nc(C(=O)Nc3nc(C)cs3)oc2CC1 do in these assays?
HEK293 tox: inconclusive; GPT2 inh: inactive; hNpr1 antagonist: inactive; 3T3 cytotox: inconclusive; Luciferase inh: 25µM

What do the screens show for `CN1CCN(Cc2cn3c(=O)n(C)cc(-c4cccc(OC(F)(F)F)c4)c3n2)CC1`?
HEK293 tox: inconclusive; GPT2 inh: inactive; hNpr1 antagonist: inactive; 3T3 cytotox: inconclusive; Luciferase inh: inactive
